# Assay outcomes from PubChem BioAssay.
# DT40 TDP1 CPT: growth inhibition of DT40 Tdp1-/-;hTDP1 cells with camptothecin (screen for TDP1 inhibitors); 420,000 tested, 12% active; chicken DT40 Tdp1-/-;hTDP1 cells + 20 nM CPT, ATP luminescence, 48 h; Potency, µM (highest dose often 46.2 µM), actives largely listed as inhibitors; also: nearly all actives have a fitted effect of over 55% in size
#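 Chicken DT40 Tdp1-/- cells complemented with human TDP1, 400 cells/well, exposed to compounds plus 20 nM camptothecin for at least 48 h at 37 C; viability read as ATP content by CellTiter-Glo luminescence.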
# IL-1B inflam inh: inhibitors of inflammasome signaling (IL-1 beta secretion). AID 743279. THP-1 LPS/ATP IL-1B secretion, AlphaLISA, 16 h; stronger effect = lower value. activity change, % at 57.5 µM. 360,000 tested, 4.7% active; in the data active = activity change below about -50%; inconclusive = mostly about -30% to -49%
#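 Secreted IL-1B measured by AlphaLISA bead assay after 16 h compound exposure of THP-1 cells; compounds (final up to 57.5 uM) added 1 h before LPS (250 ng/mL) and ATP (1.25 mM) stimulation; lower signal means less secretion.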
# HT1080 IDH1KD tx: HT-1080 IDH1 knockdown cell toxicity (counter line); HT-1080 IDH1 knockdown viability, ATP luminescence, 48 h; Potency, µM (top dose mostly 46.1 µM), usual class: cytotoxic; 360,000 tested, 2% active
#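 After a 2 h attachment period, IDH1KD HT-1080 cells took pin-transferred compound for 48 h at 37 °C; ATP-based luminescence after 10 min room-temperature reagent incubation reported viability.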
# HT1080-NT tox: kills 2HG-producing HT-1080-NT fibrosarcoma cells; 360,000 tested, 1.6% active; HT-1080-NT fibrosarcoma viability, CellTiter-Glo ATP luminescence, 48 h; Potency, µM (series often up to 46.1 µM), most hits filed as cytotoxic;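 also: NT is the 2HG producing partner of a matched IDH1 knockdown line; nearly all actives have a fitted effect of over 55% in size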
#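 Compounds were tested in concentration-response format on HT-1080-NT cells for 48 hours at 37 degrees C. Cell viability came from CellTiter-Glo luminescence; curves were classified by r2, response magnitude and activity.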
# TDP1 cell noCPT: qHTS for Inhibitors of human tyrosyl-DNA phosphodiesterase 1 (TDP1): qHTS in cells in absence of CPT. DT40 Tdp1-/- hTDP1 cells, no CPT, ATP luminescence, 48 h. AID 686978, 2013. 420,000 tested, 15% active. Potency, µM (series often up to 46.2 µM), actives largely listed as inhibitors; also: nearly all actives have a fitted effect of over 55% in size
#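 No-CPT arm: Tdp1-/-;hTDP1 DT40 cells (400/well) plus compounds, incubated ≥48 hr at 37 °C. Readout CellTiter-Glo luminescence.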
# 12-LOX inh: inhibitors of human 12S-lipoxygenase ALOX12. P18054. purified 12hLO, xylenol orange hydroperoxide absorbance. Potency, µM (doses to about 108 µM), usual class: inhibitors. 580,000 tested, 1.1% active. AID 1671190
# Target sequence (P18054 whole entry, looked up): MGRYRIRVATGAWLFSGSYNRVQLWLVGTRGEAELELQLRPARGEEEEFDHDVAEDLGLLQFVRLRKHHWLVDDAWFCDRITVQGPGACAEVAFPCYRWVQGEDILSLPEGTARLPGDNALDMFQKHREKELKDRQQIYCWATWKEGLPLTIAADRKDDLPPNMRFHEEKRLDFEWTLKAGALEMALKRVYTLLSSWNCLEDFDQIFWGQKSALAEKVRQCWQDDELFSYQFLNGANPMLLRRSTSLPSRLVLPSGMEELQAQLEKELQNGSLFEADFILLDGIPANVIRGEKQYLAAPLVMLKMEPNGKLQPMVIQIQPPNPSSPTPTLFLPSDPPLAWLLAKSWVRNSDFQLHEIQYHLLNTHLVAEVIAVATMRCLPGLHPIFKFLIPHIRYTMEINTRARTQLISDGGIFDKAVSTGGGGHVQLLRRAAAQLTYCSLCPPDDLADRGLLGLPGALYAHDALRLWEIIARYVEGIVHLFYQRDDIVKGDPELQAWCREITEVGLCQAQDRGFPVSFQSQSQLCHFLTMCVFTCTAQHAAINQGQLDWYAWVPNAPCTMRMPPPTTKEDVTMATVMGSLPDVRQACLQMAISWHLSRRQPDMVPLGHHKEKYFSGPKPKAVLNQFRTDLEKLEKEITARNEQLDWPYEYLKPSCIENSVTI
#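 Purified human 12hLO at 150 nM in 25 mM Hepes, 0.01% Triton X-100, pH 7.0, preincubated 15 min at room temperature with compound. Reaction started with 40 uM arachidonic acid, 30 min at room temperature. Hydroperoxide measured by Fe-xylenol orange, 573/405 nm absorbance ratio.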
# Numbers stand for hits; – = inactive; ? = inconclusive; · = no result shown; [ ] = dose if it differs, or a comment. This is one part of a sample in which hits are shown more often than they occur. Unless noted, calls follow the shape of the dose curve; as a rule, active = well fitted curve in the direction sought with a large enough effect; inconclusive = small, poorly fitted or top-dose-only effect, or another doubt; inactive = no such curve, though single readings can be large; an effect the other way counts as inactive or inconclusive.
SMILES,DT40 TDP1 CPT,IL-1B inflam inh,HT1080 IDH1KD tx,HT1080-NT tox,TDP1 cell noCPT,12-LOX inh
Cc1ccc(-c2nnc(NCc3nc4ccccc4[nH]3)c3ccccc23)cc1S(=O)(=O)N1CCOCC1,15µM,–,–,–,10µM,·
Cc1ccc2oc(C(=O)N(Cc3ccccc3)C3CCS(=O)(=O)C3)c(C)c2c1 (centres undefined),?,–,–,–,–,–
CCOC(=O)c1ccccc1NC(=O)CSc1ncnc2c(-c3ccccc3)c[nH]c12,·,·,·,·,·,–
CCCOc1ccc(-c2cc3onc(-c4ccccc4)c3c(=O)n2C)cc1,26µM,–,–,–,18µM,–
CCCSc1nnc(Sc2nnnn2-c2ccccc2)s1,4.6µM,-62,23µM,16µM,2.9µM,–
CC(C)n1ncc2c(C(=O)NCc3ccccc3F)c3c(nc21)CCC3,·,·,·,·,·,–
CC(C)Cc1nc(NCC2CCCO2)c(C#N)c2c1CCCC2 (centres undefined),·,·,·,·,·,–
C#CCSc1nc(-c2ccccc2)cc(-c2ccccc2)c1C#N,?,·,·,·,?,–
CCc1nc(-c2c3n(c(=O)n(CC(=O)Nc4ccc(F)cc4)c2=O)CCCCC3)no1,·,·,·,·,·,–
O=C(c1cscn1)N1CCC2(CC1)CN(c1ccncn1)CC2CO (centres undefined),·,·,·,·,·,–
Cc1cc(=O)n2[nH]c(-c3ccc(C(C)(C)C)cc3)cc2n1,18µM,–,?,?,21µM,–
CC(C)OC(=O)c1cccc(C(=O)OCc2ccco2)n1,?,-74,–,–,21µM,?
CCN(CC)S(=O)(=O)c1ccc(N2CCOCC2)c(NC(=O)c2cc3ccccc3oc2=O)c1,?,–,–,–,16µM,–
C=CCN1C(=O)c2ccccc2NC1c1ccc(Br)s1 (centres undefined),–,–,–,–,?,–
O=C(Nc1ncc(S(=O)(=O)c2ccc([N+](=O)[O-])cc2)s1)c1ccc2ccccc2c1,16.4µM,–,–,–,?,–
O=C(Cc1csc(NC(=O)Nc2cccc(Cl)c2)n1)NCc1cccnc1,–,?,–,–,?,–
Cc1ccc(NC(=O)CN2C(=O)NC3(CCCCC3C)C2=O)cc1S(=O)(=O)N1CCOCC1 (centres undefined),?,–,–,–,23.1µM,–
Cc1ccc(NC2(c3nnnn3-c3cccc(C)c3)CCCC2)cc1,·,·,·,·,·,–
Cc1ccc(NC(=O)[C@H](C)NC(N)=O)cc1Cl,·,·,·,·,·,–
CC1(COS(N)(=O)=O)CCCCC1,0.46µM,–,–,–,–,·
O=C(/C=C/c1ccccc1Cl)c1cccnc1,7.31µM,?,?,?,16.4µM,–
COC(=O)c1cc(NC(=O)CN(c2cccc(OC)c2)S(=O)(=O)c2ccccc2)ccc1Cl,?,–,–,–,16µM,–
CCOc1c2ccc(C(=O)NCc3ccc(C(F)(F)F)cc3C(F)(F)F)cc2nn1C,–,-51,–,–,–,–
Cc1ccccc1-c1nccc2c(=O)cc(N3CCOCC3)oc12,·,·,·,·,·,–
Cc1ccc(CSCC(=O)N2CCN(c3ccc(F)cc3)CC2)cc1,26µM,–,?,–,23µM,?
SMILES,DT40 TDP1 CPT,IL-1B inflam inh,HT1080 IDH1KD tx,HT1080-NT tox,TDP1 cell noCPT,12-LOX inh
CCOc1ccc(-c2noc(CSc3nnc(Cc4ccccc4)n3-c3cccc(C)c3)n2)cc1,18.4µM,·,·,·,13µM,–
Cc1ccccc1[C@H]1[C@@H](C(=O)NCc2n[nH]c(=O)[nH]2)C[C@@](C)(C(=O)O)N1C,·,·,·,·,·,–
O=C(CCN1C(=O)NC2(CCCC2)C1=O)Nc1cccc2cccnc12,·,·,·,·,·,–
O=C(c1ccccc1F)N1CCC2(CC1)CCN(Cc1cccs1)c1ccccc1O2,·,·,·,·,·,–
CC(C)C(C)(C#N)NC(=O)CSc1n[nH]c(-c2ccc(Br)cc2)n1 (centres undefined),·,·,·,·,·,–
CC1CN(C(=O)c2ccc(S(=O)(=O)Nc3cccc(C(F)(F)F)c3)cc2)CC(C)O1 (centres undefined),–,–,–,–,?,–
Cc1ccc(/C=C2\S/C(=N/S(=O)(=O)c3cccs3)NC2=O)cc1,–,–,–,–,–,28µM
Cc1ccc(S(=O)(=O)Nc2ccc3c(c2)C(=O)N([C@@H](C)CO)C[C@@H](C)[C@@H](CN(C)CC2CC2)OCCCC[C@@H](C)O3)cc1,?,–,–,–,?,?
CCOc1cc(NC(=O)CCl)c(OCC)cc1NC(=O)CCl,2.91µM,-81.4,?,?,1.16µM,–
CCCCN(C)CCN1C(=O)C2C(C(=O)Nc3ccc(C)cc3)C3C=CC2(O3)C1C(=O)NC1CCCCC1 (centres undefined),–,-54,–,–,–,?
COc1ccccc1C(=O)Nc1c(C(=O)N2CCN(c3ccc(F)cc3)CC2)oc2ccccc12,–,·,·,·,–,–
CCOc1ccccc1C(=O)N(C)Cc1cc2cc(OC)ccc2[nH]c1=O,–,–,–,–,–,–
Oc1c(C(Nc2cccnc2)c2ccc(C(F)(F)F)cc2)ccc2cccnc12 (centres undefined),?,·,·,·,8.9µM,·
CCOC(=O)N1CCN(C(=O)C[C@@H]2C[C@@]3(C(=O)OCC)CCCC=C3N(CCC3=CCCCC3)C2=O)CC1,?,–,?,?,16µM,–
O=C(c1cc(C2CC2)nc2ccccc12)N1N=C(C(F)F)CC1(O)C(F)F (centres undefined),?,–,–,–,?,–
CCCCOc1ccc(-c2nnn(CC(=O)NCc3ccco3)n2)cc1,4.61µM,–,7.94µM,7.08µM,4.61µM,–
Cc1cc(C2CC(C(=O)NCc3ccco3)CN(C(=O)c3ccccc3)C2)ccc1F (centres undefined),·,·,·,·,·,–
CCOC(=O)CNC(=O)c1ccc(C(=O)NCC(=O)OCC)cc1,·,·,·,·,·,–
CCOc1ccccc1NC(=O)C(Cc1ccccc1)NS(=O)(=O)c1ccc(Br)s1 (centres undefined),23.1µM,·,·,·,?,–
O=C(C1CCC(CNc2nc(=S)[nH]c3ccccc23)CC1)N1CCN(c2ccc(F)cc2)CC1 (centres undefined),2.59µM,-72.0,?,?,4.61µM,–
CCN(Cc1cccs1)C(=O)CCc1ccccc1,·,·,·,·,·,–
Cc1cc2c(c(SCC(=O)Nc3ccc(F)cc3)n1)C(=O)OC2,·,·,·,·,·,–
CCc1[nH]nc2c1C(C1C=CCCC1)C(C#N)=C(N)O2 (centres undefined),23.1µM,-54.4,–,–,20.6µM,–
CCN(CC)c1ccc(S(=O)(=O)N2CCOCC2)cc1NC(=O)Nc1ccccc1,?,–,–,–,21µM,?
